D1 antag = Antagonist of Human D 1 Dopamine Receptor: qHTS; HEK293 TREx D1 cells, calcium flux, dopamine EC80; active compounds read low; activity change, negative = inhibition, % at 10 µM; 360,000 compounds, 3.2% hits; AID 504652, 2011; in the data active = activity change below about -30%; also: % is scaled to controls: 0 for no effect and ±100 for the full control effect
Target sequence (P21728 whole entry, looked up): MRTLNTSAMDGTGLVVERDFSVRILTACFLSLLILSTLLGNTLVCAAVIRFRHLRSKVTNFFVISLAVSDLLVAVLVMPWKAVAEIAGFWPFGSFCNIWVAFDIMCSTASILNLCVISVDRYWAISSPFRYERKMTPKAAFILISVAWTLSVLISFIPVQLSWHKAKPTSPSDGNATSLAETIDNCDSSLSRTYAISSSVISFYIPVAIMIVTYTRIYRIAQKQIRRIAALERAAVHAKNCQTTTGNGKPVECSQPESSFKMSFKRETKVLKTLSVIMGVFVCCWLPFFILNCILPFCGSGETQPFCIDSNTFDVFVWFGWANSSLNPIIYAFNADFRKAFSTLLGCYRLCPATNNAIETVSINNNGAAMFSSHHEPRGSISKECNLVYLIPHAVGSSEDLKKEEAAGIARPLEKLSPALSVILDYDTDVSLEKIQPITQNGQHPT
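Allosteric or orthosteric antagonism assessed as attenuation of the calcium response to EC80 dopamine, added 180 s after compound, in induced HEK293 Trex D1 cells loaded with no-wash calcium dye.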
Chronic BCR inh = qHTS Assay to Find Inhibitors of Chronic Active B-Cell Receptor Signaling; 340,000 compounds, 0.05% hits; ABC-DLBCL IkBa-CBG/CBR reporter, luminescence ratio, 4 h; Potency, µM (titrated, usually from 46.1 µM), for inactives: at the top dose activity change, negative = inhibition, hits mostly inhibitors; active = well fitted inhibition curve with a large enough effect in the signal ratio, with a control signal flat, not every such curve was filed as active; inconclusive = small, poorly fitted or top-dose-only effect, or effect the other way, or a change in a side signal; the % refers to the signal ratio;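 also: potency is read from the fitted curve at half-maximal effect; plate controls were basal doxycycline-induced cells for no effect and cells given 10 µM MG132 for full effect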
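TMD8 ABC-DLBCL cells carrying doxycycline-inducible green luciferase fused to IkappaBalpha plus unfused red luciferase were exposed to compounds (up to 46 uM) for 4 hrs at 37C. Activity came from the overlap-corrected green/red luminescence ratio.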
D1 PAM = Potentiators of Human D1 Dopamine Receptor: qHTS; D(1A) dopamine receptor (Homo sapiens), P21728; HEK293 TREx D1 cells, calcium flux, dopamine EC20 potentiation; potentiation, % at 10 µM; 360,000 compounds, 0.036% hits; AID 504651, 2011; in the data active = potentiation above about 30%; also: 0% is about no effect
DRD3 agonist = qHTS of D3 Dopamine Receptor Agonist: qHTS; D3R DiscoveRx beta-arrestin cells, luminescence, 90 min; 410,000 compounds, 0.58% hits; max activation, %; in the data active = max activation above about 30%; also: 0% is about no effect
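Cells at 1500/well, incubated overnight, then treated with pinned compounds (dopamine as control) for 90 min at 37 degrees C. DiscoveRx reagent added for 30 - 60 minutes at room temperature; luminescence read.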
D1 ag = Allosteric Agonists of the Human D1 Dopamine Receptor: qHTS | D(1A) dopamine receptor (Homo sapiens), P21728 | HEK293 T-REx D1 cells, calcium flux, agonist mode | activation, % at 2 µM | 360,000 compounds, 1% hits | AID 504660, 2011; in the data active = activation above about 30%; also: 0% is about no effect
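Agonism was scored from calcium flux recorded over 180 s (1 read/s) after pintool compound addition, following a 10-cycle baseline. Cells were inducible force-coupled HEK293 TREx D1, plated overnight at 30 C and loaded with no-wash calcium dye.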
DRD3 antagonist = qHTS of D3 Dopamine Receptor Antagonist: qHTS. max response, negative = inhibition, %. 360,000 compounds, 2.5% hits. D3R cells, DiscoveRx beta-arrestin luminescence, antagonist mode; active compounds read low; in the data active = max response below about -50%; inconclusive = no clear call, values can overlap the other calls; also: % is scaled to controls: 0 for no effect and ±100 for the full control effect
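Cells expressing the human receptor were seeded at 1500 cells/well, incubated overnight at 37 degrees C in 5% CO2, then exposed to library compounds with dopamine controls for 90 minutes at 37 degrees C before luminescent detection.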
An asterisk follows results filed as active; ? = inconclusive; . = no result shown. An excerpt weighted towards active compounds, which were near 6% of everything screened.

SMILES | D1 antag | Chronic BCR inh | D1 PAM | DRD3 agonist | D1 ag | DRD3 antagonist
COC(=O)c1ccccc1NC(=O)Nc1cc(C)ccn1 | -12 | ? | -1 | -1 | 1 | 4
CN(Cc1ccccc1)C(=O)c1[nH]cnc1C(=O)NCc1ccc(CNC(=O)OC(C)(C)C)cc1 | . | ? | 1 | 70* | -3 | 78
Cc1ccc(NC(=O)CN2CCN(S(=O)(=O)c3cccs3)CC2)cc1S(=O)(=O)N(C)C | -36* | 5% | -10 | -15 | 5 | -19
N=C(N)c1ccc(OCCCOc2ccc(C(=N)N)cc2Br)c(Br)c1 | . | . | . | -23 | . | .
O=Cc1cc([N+](=O)[O-])ccc1N1CCOCC1 | -39* | -1% | 14 | 0 | 2 | 13
CCCCSCCCNC(=O)c1ccc2c(c1)N(CC)C(=O)c1ccccc1S2=O (stereo not given) | -5 | ? | -9 | -2 | 8 | 0
CN(C(=O)c1ccc(OC2CCN(CCc3ccccc3)CC2)cc1)C1CCOC1 (stereo not given) | -1 | 1% | -3 | -10 | 1 | -5
Cc1[nH]c2ccc(C(=O)N3CCN(c4cccc(Cl)c4)CC3)cc2c1C | -24 | ? | -7 | -1 | 7 | -6
O=C(CS(=O)(=O)c1cccc2nsnc12)Nc1ccc(F)cc1 | -7 | . | -5 | -15 | 0 | .
CC(C)[C@@H]1Cc2[nH]c(=S)[nH]c(=O)c2[C@H](CCc2ccccc2)O1 | . | . | . | -12 | . | 0
Cc1cc(C2CC(=O)Nc3ccccc3S2)c(C)s1 (stereo not given) | -9 | ? | 4 | -4 | 7 | 7
Nc1nc(Cl)nc2c1ncn2C1CC(O)C(CO)O1 (stereo not given) | 9 | 1% | -5 | 22 | -1 | 2
Cc1cccc(-n2c(=O)[nH]c3c(C(N)=O)nc(CC(C)C)nc32)c1 | -36* | 0% | -9 | 5 | 2 | 0
CCc1ccc(NC(=O)Cn2c(=O)c(-c3ccccc3NC(C)=O)nc3ccccc32)cc1 | 0 | . | 1 | 4 | 0 | .
COc1cc(NC(=O)CSc2nc3nc(C)c(Cc4ccc(C)cc4)c(C)n3n2)cc(OC)c1 | 23 | ? | -1 | -6 | 4 | .
Cc1c(N/C(=N/S(=O)(=O)c2ccc(Cl)cc2)c2ccccc2)c(=O)n(-c2ccccc2)n1C | -63* | -1% | -2 | . | 2 | .
O=C(CCC(=O)c1ccc(F)cc1)Nc1cc(Cl)cc(Cl)c1 | -41* | 6% | -3 | -3 | 20 | 32
O=[N+]([O-])c1ccc(C(c2sc3nc(-c4ccco4)nn3c2O)N2CCN(Cc3ccccc3)CC2)cc1 (stereo not given) | . | -11% | 1 | 1 | -2 | .
Cc1csc(=N)n1CC(=O)N1CCc2ccccc21 | -32* | -5% | -6 | -27 | 4 | -86*
O=C(CN1C(=O)c2ccccc2S1(=O)=O)N1CCOCC1 | -34* | -12% | 1 | -1 | 2 | 4
CCOc1cc(C2NC(=O)c3c(sc4c3CCN(C)C4)N2)ccc1OC(=O)c1ccc(F)cc1 (stereo not given) | -23 | . | -1 | -2 | 8 | .
CCOc1ccc(S(=O)(=O)N(CC(=O)Nc2cccnc2)c2ccccc2)cc1 | 5 | . | -4 | -4 | 15 | .
CCCN(CC(=O)Nc1ccccc1C)C(=O)c1cc2ccccc2oc1=O | . | . | . | -2 | . | 2
CC1c2ccccc2SC(CCCN(C)C)c2ccccc21 (stereo not given) | -48* | ? | -1 | -7 | 48* | ?
O=C(NCCCN1CCN(c2cccc(Cl)c2)CC1)Nc1ccccc1C(F)(F)F | -55* | . | -1 | -4 | 32* | .
COc1ccc2nc(NC(=O)CN3CCOCC3)sc2c1 | 0 | -16% | -6 | -4 | 0 | 15
CCOc1ccc2nc(Cl)c(C3CC(c4ccccc4)=NN3C(=O)CCC(=O)O)cc2c1 (stereo not given) | 6 | . | 0 | 6 | 3 | .

Screening results: PubChem BioAssay, National Center for Advancing Translational Sciences (NCATS)
